# CHX counter: counter-screen for Shiga toxin inhibitors: cycloheximide protein synthesis inhibition. max response, %. actives 12% (n = 300,000). AID 2314. cell reporter, cycloheximide protein synthesis inhibition counterscreen; in the data active means max response mostly above about 13%, no sharp cut-off; inactive means mostly below about 14%; further: read at 38.3 µM for the half of the compounds with a filed dose
# VACV Venus inh: vaccinia inhibition (Venus reporter) | AID 720580 | Potency, µM (series often up to 36.5 µM), hits mostly inhibitors | Vaccinia virus Venus reporter expression, fluorescence | actives 0.46% (n = 330,000); calls by dose curve; tested in A549 cells; further: nearly all actives have a fitted effect of over 30% in size
# LASV entry inh: inhibitors of Lassa virus binding or cell entry. Lassa virus pseudotype entry inhibition, cell reporter. Potency, µM (doses to about 37.9 µM), most hits filed as inhibitors. actives 1.2% (n = 300,000). AID 540256; calls by dose curve; tested in HEK293 cells; further: nearly all actives have a fitted effect of over 50% in size
# Vaccinia mCherry: inhibitors of vaccinia virus infection (mCherry reporter signal); AID 720579; Vaccinia virus mCherry reporter infection, fluorescence; actives 0.63% (n = 310,000); Potency, µM (doses to about 36.5 µM), hits mostly inhibitors; calls by dose curve; tested in A549 cells; further: nearly all actives have a fitted effect of over 35% in size
# Shiga toxin inh: blocks Shiga toxin action in Vero cells. Vero cells, Shiga toxin protein synthesis inhibition reporter. inhibition, % at 38.7 µM. actives 9.2% (n = 290,000); in the data active means inhibition mostly above about 28%, no sharp cut-off; inactive means mostly below about 43%
# Marburg entry inh: inhibitors of Marburg virus binding or cell entry; Marburg virus pseudotyped entry inhibition, cell reporter; Potency, µM (doses to about 37.8 µM), hits mostly inhibitors; actives 1.8% (n = 300,000); calls by dose curve; tested in HEK293 cells
# Hits are given with their value; 0 = inactive; ? = inconclusive; - = no result shown; [ ] = remark or other dose. The sample as a whole holds a higher share of hits than the screen did.
SMILES,CHX counter,VACV Venus inh,LASV entry inh,Vaccinia mCherry,Shiga toxin inh,Marburg entry inh
Fc1ccc(CCNc2ncnc3nc[nH]c23)cc1,-,?,-,0,-,-
Cc1ccc(C(=O)CNc2ccccc2)cc1,34,0,0,?,47,0
CCc1ccc(OCC(=O)Nc2ccc3c(c2)OCCO3)cc1,27.0,0,0,?,0,?
c1ccc2nc3c(cc2c1)CCCCC3,30,0,-,0,44,-
COc1ccc(NC(=O)NCc2ccccn2)cc1,0,0,0,0,0,0
CCN(CC)c1ccc(NC(=O)/C=C\c2ccccc2Cl)cc1,27,?,0,0,64,0
Cn1cc(Br)c(C(=O)N/N=C/c2cc3ccccc3nc2Cl)n1,15,-,-,-,50,-
CN(CC(=O)NC(=O)NCc1ccccc1)Cc1ccc(Cl)cc1,0,0,?,0,0,0
O=C(CC(=O)c1ccccc1)Nc1ccccn1,43,0,0,0,76,0
N#CC1CC(c2ccccc2)=NN1c1ccccc1[N+](=O)[O-] (stereo not drawn),48.4,0,?,0,113.3,?
CCCc1noc(-c2ccc(NCc3ccccc3OC)c([N+](=O)[O-])c2)n1,-,0,0,0,-,0
CCS(=O)(=O)c1ncc(N(Cc2ccccc2)Cc2ccco2)c(C(=O)Nc2ccc(C)c(C)c2)n1,-,0,?,0,-,?
Nc1nonc1-n1nnc(C(=O)N/N=C/c2cc(Br)ccc2O)c1CNc1ccccc1,0,0,?,0,0,?
CCCCOc1ccc(C(=O)N2CCCC2)cc1,36,-,?,-,103,?
O=C(C[N+]1(CC(O)c2ccccc2)CCOCC1)c1ccccc1 (stereo not drawn),-,0,-,0,-,-
Cc1cc(C)cc(OCc2ccc(C(=O)Nc3ccccc3F)o2)c1,-,0,0,0,-,0
COc1ccc(N2CCN(C(=O)c3ccc(Cn4c(=S)[nH]c5ccc(N6CCOCC6)cc5c4=O)cc3)CC2)cc1,40,0,0,0,87,0
O=C(Nc1cccc(-c2nc3ccccc3o2)c1)c1ccc(-c2ccc(Br)cc2)o1,-,0,0,0,-,0
O=C(NCCCOc1cccc(CN2CCCCC2)c1)c1ccc(Cl)c(Cl)c1,0,0,?,0,0,?
COc1cccc(C(=O)Nc2nnc(Cc3ccc(OC)c(OC)c3)s2)c1,0,0,0,0,0,0
Cc1nn(-c2ccccc2)c(C)c1/C=N/NC(=O)c1cnccn1,15.8,-,-,-,0,-
Nc1cc(C(=O)c2ccccc2)ccc1N1CCOCC1,27,0,0,0,117,0
O=C(Nc1nc2n(n1)C(c1ccccc1)C=C(c1ccccc1)N2)c1ccc(Cl)c([N+](=O)[O-])c1 (stereo not drawn),-,0,?,0,-,?
CC(=O)c1ccc(NC(=O)c2ccc3nc(C)sc3c2)cc1,86.7,-,-,-,-,-
O=C(N/N=C/c1ccc(-c2ccccc2C(=O)O)o1)c1cccs1,33,0,0,0,49,?
SMILES,CHX counter,VACV Venus inh,LASV entry inh,Vaccinia mCherry,Shiga toxin inh,Marburg entry inh
CCCCCCCCCCCCCCCC(=O)OC[C@H](COP(=O)([O-])OCC[N+](C)(C)C)OC(C)=O,-,0[3.33 µM],-,0[3.33 µM],-,-
COc1cc(/C=N/Nc2nncn2N)ccc1OCc1c(C)no[n+]1[O-],13.0,-,-,-,0,0
Cn1cc(S(=O)(=O)c2ccccc2)c(=O)c2cc(F)c(N3CCCCCC3)cc21,-,0,0,0,-,-
Cc1cccc(C(=O)O/N=C/c2ccc(Br)cc2)c1,44,0,0,0,88,0
NC(=O)c1cc2ccc(O)cc2oc1=NCc1ccccc1,15.7,-,?,-,0,0
COC(=O)c1c[nH]c2c1-c1cc(C(=O)OCc3ccccc3)n(S(=O)(=O)c3ccc(C)cc3)c1C(=O)C2=O,-,2.2µM,?,?,-,0
Cc1ccccc1C(=O)N1CCc2c(cnc(C)c2CNC(=O)CN2CCCCC2)C1,-,0,-,0,-,-
CCc1ccc(-c2cc(C(=O)N/N=C/c3ccco3)[nH]n2)cc1,0,0,-,0,0,0
O=C(Cn1cnc2c(oc3nc4c(cc32)CCCC4)c1=O)Nc1cccc(Cl)c1,0,0,0,0,0,0
CCCN1CCC(=O)N(CCSc2ccc(C)cc2)CC1,38,0,-,0,53,-
NC(=O)c1nsc(C(=O)N(Cc2ccc(F)cc2)C(C(=O)NCC2CCCO2)c2ccc(F)cc2)c1N (stereo not drawn),0,0,0,0,0,11µM
O=C(CNS(=O)(=O)c1cccs1)N1CCN(c2ccccc2F)CC1,35,0,0,0,71,0
COc1ccc(CCNC(=O)c2ccc(Cl)cc2Cl)cc1,0,0,0,0,0,?
Cc1ccc(C)c(NC(=O)c2cc(-c3cc(C)ccc3O)n[nH]2)c1,58.9,?,?,?,75.9,0
Cc1ccc(C)c(CN2C(=O)c3ccccc3S(=O)(=O)c3ccc(C(=O)N(C)C4CCCCC4)cc32)c1,-,0,0,0,-,?
O=C(O)c1cccc(-n2cnc3cccnc32)c1,-,0,?,0,-,0
CCN1C(=NCCc2cccnc2)N[C@H](CCc2ccccc2)[C@H](C(=O)OC)[C@H]1C,-,-,-,-,-,0
COC(=O)[C@@]12C[C@@H](CC(=O)NCc3cccs3)C(=O)N(Cc3cccc4ccccc34)C1=CCC(C)(C)C2,-,?,-,0,-,-
O=c1cc(O)c2c([nH]1)CCC2,-,0,-,0,-,-
Clc1cccc(N=NN2CCOCC2)c1Cl,20,-,-,-,0,-
CC(=O)c1ccccc1NC(=O)CCNC(=O)c1ccco1,18.5,0,0,0,0,0
O=C(C1Cc2ccccc2CN1S(=O)(=O)c1cccs1)N1CCCCC1 (stereo not drawn),9.5,-,0,-,0,0
O=C(NC(=S)Nc1ccccc1C(=O)O)c1ccc2ccccc2c1,15,0,0,0,0,?
COc1ccc(N2CC3=C(C2=O)C(c2ccc(O)c(OC)c2)NC(=O)N3C)cc1 (stereo not drawn),-,0,0,0,-,0
Cc1cc(C)cc(NC(=O)c2ccc([N+](=O)[O-])o2)c1,34.0,?,?,?,35.3,?
SMILES,CHX counter,VACV Venus inh,LASV entry inh,Vaccinia mCherry,Shiga toxin inh,Marburg entry inh
CCCc1nn2c(-c3ccccc3)nnc2o1,-,0,-,0,-,-
COc1cccc(NC(=O)Cn2c(=O)n(CCc3ccccc3)c(=O)c3c4c(sc32)CN(C(C)=O)CC4)c1,-,0,-,0,-,0
CSCCC(NC(=O)CCC(=O)OCC(=O)[C@@]1(O)CCC2[C@@H]3CCC4=CC(=O)C=C[C@]4(C)C3[C@@H](O)C[C@@]21C)C(=O)O (stereo partly drawn),0,0,?,0,0,0
COc1ccc(C=CC(=O)c2ccc(OC)c(OC)c2O)cc1OC,-,0,?,0,-,?
CC1CC(Nc2ccccc2)c2ccccc2N1C(=O)c1ccncc1 (stereo not drawn),0,0,0,0,0,10µM
O=C(Nc1ccc2c(c1)OCO2)C1Cc2ccccc2CN1S(=O)(=O)c1cccs1 (stereo not drawn),18,0,0,0,0,0
COc1cccc2ccc(/C=C/c3ccc4c(c3)OCO4)nc12,-,0,-,0,-,-
COC(=O)c1sc(NC(=S)NC(=O)c2ccccc2)nc1C,26,0,?,0,0,?
CCOC(=O)c1ccc(NC(=O)C(Cc2ccccc2)N2Cc3ccccc3C2=O)cc1 (stereo not drawn),-,0,0,0,-,-
COc1ccc(S(=O)(=O)Nc2cccc3c2O[C@H](CN(C)S(=O)(=O)c2cn(C)cn2)[C@@H](C)CN([C@H](C)CO)C3=O)cc1,-,0,-,0,-,-
